Assay results: PubChem BioAssay
Unmarked numbers belong to inactive results. The source made the active and inactive calls.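 The calls were made as follows, unless noted: active = compounds that lower viability of the colon cancer cells in the luminescence readout, with no numeric limit stated; inactive = the rest.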

Key:
[1] = stimulators of insulin release from INS-1E, primary screen, cell-based, 5 mM glucose, NPC library (AID 1117329;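 active = compound raises insulin release from rat beta cells at 5 mM glucose, no numeric limit stated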; also: reference of the scale not given here); conditions: rat INS-1E insulin secretion, at 10 µM, active compounds read high
[2] = growth inhibition of GSK3B-pretreated HCT116 cells – cell-based, CellTiter-Glo, 0.2 to 20 µM (AID 1117336;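 active = compounds lowering colon cancer cell viability after pretreatment blocking the GSK3B kinase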); conditions: HCT116 viability after GSK3B inhibitor, at 20 µM, active compounds read high
[3] = inhibition of endothelial tube formation, primary screen, imaging, VEGF stimulated, CD31 staining, tube area, NPC library (AID 1117340;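 active = compound that reduces growth-factor-driven endothelial tube area in a mixed cell culture, no cutoff stated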); conditions: VEGF-stimulated ADSC/ECFC co-culture, at 10 µM, active compounds read high
[4] = GLP1 release stimulators, primary, NCI-H716, NPC library (AID 1117341;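 active = compound raises GLP1 secretion from the human gut endocrine cells, with no numeric limit stated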; also: reference of the scale not given here); conditions: NCI-H716 cells, at 10 µM, active compounds read high
[5] = HCT116 colon cancer cell growth inhibition, primary screen, CellTiter-Glo luminescence, NPC library (AID 1117342;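 active = compounds that lower survival of HCT116 colon cancer cells in the luminescence readout, no numeric limit stated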); conditions: at 20 µM (top of the series)
[6] = reduced SW480 viability measured with CellTiter-Glo, NPC library, primary (AID 1117343); conditions: CellTiter-Glo luminescence; at 20 µM (top of the series)
[7] = NPC library primary testing for decreased DLD-1 cell viability via CellTiter-Glo (AID 1117346;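 active = compounds that lower survival of DLD-1 colon cancer cells in the luminescence readout, no cutoff given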); conditions: DLD-1 viability, CellTiter-Glo luminescence; at 20 µM (top of the series)
[8] = target: 6-phosphogluconate dehydrogenase, decarboxylating (Homo sapiens) (UniProt P52209); test: inhibition of human phosphogluconate dehydrogenase – biochemical, recombinant enzyme, NADPH absorbance, primary screen (AID 1159550;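 active = at least 20% inhibition of 6-phosphogluconate dehydrogenase activity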); conditions: recombinant 6PGD, NADPH absorbance 341 nm; at 10 µM; active compounds read high
Chain of 6-phosphogluconate dehydrogenase, decarboxylating (Homo sapiens) (P52209 whole entry, looked up): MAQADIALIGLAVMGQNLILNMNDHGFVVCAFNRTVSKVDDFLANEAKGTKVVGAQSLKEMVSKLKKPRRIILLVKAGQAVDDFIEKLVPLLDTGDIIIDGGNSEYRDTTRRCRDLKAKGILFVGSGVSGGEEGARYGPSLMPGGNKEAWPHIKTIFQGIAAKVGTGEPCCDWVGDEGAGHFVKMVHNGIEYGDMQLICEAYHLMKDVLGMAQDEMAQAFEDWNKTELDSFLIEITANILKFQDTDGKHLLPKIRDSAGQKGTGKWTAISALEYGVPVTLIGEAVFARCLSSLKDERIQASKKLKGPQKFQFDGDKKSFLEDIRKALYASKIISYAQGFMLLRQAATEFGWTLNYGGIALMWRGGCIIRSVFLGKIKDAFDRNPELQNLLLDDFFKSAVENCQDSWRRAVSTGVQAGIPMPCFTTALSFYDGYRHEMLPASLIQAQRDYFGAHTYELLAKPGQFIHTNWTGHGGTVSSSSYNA

| SMILES | insulin secretion stimulation [1] | viability decrease [2] | tube area decrease [3] | GLP1 secretion stimulation [4] | inhibition of viability [5] | viability decrease (inhibition) [6] | viability decrease (inhibition) [7] | inhibition [8] |
| --- | --- | --- | --- | --- | --- | --- | --- | --- |
| COC(=O)[C@@H](N)CS | 1.6% | -1.8% | -0.7% | 4.1% | 3.2% | 17.6% | 23.2% (active) | 3.23% |
| CC(=O)Oc1c(C)c(C)c2c(c1C)CC[C@@](C)(CCC[C@H](C)CCC[C@H](C)CCCC(C)C)O2 | 0.3% | -9.9% | -15.2% | 1.2% | 1.13% | -13.6% | -19.7% | 14% |
| CCOC(=O)OC(C)OC(=O)[C@@H]1N2C(=O)[C@@H](NC(=O)[C@H](N)c3ccccc3)[C@H]2SC1(C)C (stereo not given in full) | 0.3% | -28.2% | 5.9% | -3.1% | -1.7% | -35.9% | -10.2% | -1.65% |
| CO[C@@]1(NC(=O)CSCC#N)C(=O)N2C(C(=O)O)=C(CSc3nnnn3C)CS[C@@H]21 | -1.4% | -2.9% | -0.3% | -2.4% | -6.4% | -7.4% | -14.4% | -6.33% |
| CC1CC(OC(=O)C(O)c2ccccc2)CC(C)(C)N1C (stereo not given) | 2.7% | 3.6% | 10.4% | 2.1% | 9.83% | 17.1% | 0.1% | -25.4% |
| C[C@]12C[C@H](O)[C@H]3[C@@H](CCC4=CC(=O)CC[C@@]43C)[C@@H]1CC[C@@H]2C(=O)CO | 1.6% | -24.9% | 9.5% | 0.3% | -2.93% | 37.4% | 8.6% | – |
| C[C@]12CC[C@@H]3c4ccc(O)cc4CC[C@H]3[C@@H]1CCC2=O | -1.5% | -6% | 21.8% | -1.2% | -35.2% | 32.8% | -3.45% | -17.4% |
| Cc1c(C(=O)O)c(O)cc2c1C(=O)c1c(O)c([C@@H]3O[C@H](CO)[C@@H](O)[C@H](O)[C@H]3O)c(O)c(O)c1C2=O | 4.4% | 46.7% | 24.4% | -1.7% | 35% | 53.2% (active) | 34.5% | -2.65% |
| O=c1cc(CO)occ1O | -1.3% | -8.3% | -7.1% | 1.9% | -7% | 38.7% | 10.8% | 6.93% |
| CN1[C@@H]2CC[C@H]1CC(OC(=O)C(O)c1ccccc1)C2 (stereo not given in full) | 3.1% | 15% | -13.1% | 1% | 28% | 22.2% | -0.2% | -3.32% |
| CC[C@]12CCCN3CCc4c(n(c5ccccc45)[C@@](O)(C(=O)OC)C1)[C@@H]32 | -1.7% | -2.5% | 25.6% | -2.6% | -43.9% | 0.1% | -31.5% | -2.98% |
| C[C@@H]1CC[C@@]2(OC1)O[C@H]1C[C@H]3[C@@H]4CC[C@H]5C[C@@H](O)CC[C@]5(C)[C@H]4CC(=O)[C@]3(C)[C@H]1[C@@H]2C | 3.2% | 13.4% | -13.1% | -3.1% | 4.27% | 7.5% | 3.7% | 14.9% |
| CC[C@]12CCCN3CCc4c(n(c5ccccc45)C(=O)C1)[C@@H]32 | 0.1% | -29% | 100% (active) | 7.7% | 35.7% | 60% (active) | 66.2% (active) | -5.24% |
| CCOC(=O)n1ccn(C)c1=S | 0.6% | -40.3% | 10.6% | 0.3% | -5.63% | 6.5% | 5.3% | 2.95% |
| CC(=O)O[C@]1(C(C)=O)CC[C@H]2[C@@H]3C=C(Cl)C4=CC(=O)CC[C@]4(C)[C@H]3CC[C@@]21C | 0% | 56.2% (active) | 22.4% | 1.3% | 52.6% (active) | 57.1% (active) | 7.1% | -12% |
| CC(=O)Nc1ccc(OCC(O)CNC(C)C)cc1 (stereo not given) | 5.6% | 4.2% | -0.3% | -1.9% | 11.1% | 26.9% | 42% | 2.72% |
| Nc1c2c(nc3ccccc13)CCCC2O (stereo not given) | 11.8% | 5.9% | 16.1% | 8.3% | 3.6% | 26.9% | -22.2% | 7.08% |
